# PubChem BioAssay (Tox21)
# Calls of active or inactive are those of the source. Calls follow the shape of the dose curve; as a rule, active = well fitted curve in the direction sought with a large enough effect in the repeat runs; inconclusive = weak or mixed curves; inactive = flat fitted curve, though single readings scatter.
# Experiment: qHTS assay to test for compound auto fluorescence at 535 nm (green) in HEK293 cell free culture (AID 720682)
# Conditions: cell-free medium, green autofluorescence 485/535 nm, hits give high values; series mostly up to 91.3 µM
# Description: U.S. Tox21 Program National Center for Advancing Translational Sciences [NCATS] NIH Chemical Genomics Center [NCGC] U.S. Environmental Protection Agency [EPA] National Institutes of Environmental Health Sciences [NIEHS] National Toxicology Program [NTP] U.S. Food and Drug Administration [FDA] Tox21 Assay Overview: Compound auto fluorescence often interferes with screening of the compound library against various biological targets and signaling pathways. Some of these compounds may have fluorophoric properties. Such properties may interfere with the assay outputs resulting in false positives and/or negatives. To decrease such complications and ensure the compound activities are relevant in terms of biological response, the Tox21 10K compound library was screened for auto fluorescence. From the fluorophores used as reporter signals in our screening assays, the auto fluorescence equivalencies of compounds against three fluorophores have been evaluated: Triamterene, Fluorescein and Rose Bengal sodium for blue, green and red fluorescence, respectively. The fluorescence intensities were measured using Excitation/Emission wavelengths at 405/460nm, 485/535nm and 540/590nm for blue, green and red labels, respectively. This assay includes the green fluorescence data.
# Tox21 Assay Protocol Summary: 5 uL of culture medium (DMEM containing 10% FBS) per well was dispensed into black wall/clear bottom 1536-well plates using a Multidrop Combi Dispenser (ThermoFisher Scientific, Waltham, MA). After 23 nL compound or DMSO vehicle was transferred into assay plate by a pintool work station (Kalypsys, San Diego, CA), fluorescence intensities in the assay plates were measured by an Envision (PerkinElmer, Shelton, CT) plate reader using three labels for measuring blue, green and red fluorescence at […] 460, 535 and 590nm respectively.
# % is scaled to controls: 0 for no effect and ±100 for the full control effect.
Structure (SMILES),outcome,activity change
O=C(/C=C/c1ccc(O)c(O)c1)O[C@@H]1C[C@](O)(C(=O)O)C[C@@H](O)[C@H]1O,inactive,
CCCCCC/C=C/C=O,inactive,
CCN(CC)CCOC(=O)C1(c2ccccc2)CCCC1,inactive,
CC[C@]12CCCN3CCc4c(n(c5ccccc45)C(=O)C1)[C@@H]32,,0.026% [at 18.6 µM] (inactive)
CCCCCCCCCO,inactive,
CC1CCc2cc(F)cc3c(=O)c(C(=O)O)cn1c23 (stereo not given),inactive,
O=C(c1ccccc1)c1ccc2n1CCC2C(=O)O (stereo not given),inactive,
CCOC(=O)C1=NN(c2ccccc2)C(=O)C1,inactive,
OC(CCN1CCCCC1)(c1ccccc1)C1CCCCC1 (stereo not given),inactive,
CN(c1nccc(=O)[nH]1)C1CCN(c2nc3ccccc3n2Cc2ccc(F)cc2)CC1,inactive,
O=C(O)c1cccc(N(Cc2cccnc2)c2ccc(OC(F)F)c(OC(F)F)c2)c1,inactive,
O=[N+]([O-])c1cccc(Cl)c1Cl,inactive,
COc1ccc2[nH]c(S(=O)Cc3ncc(C)c(OC)c3C)nc2n1 (stereo not given),inactive,
Cc1ccc(C(N)=O)cc1N,inactive,
CC(Cc1cccc(C(F)(F)F)c1)NCCOC(=O)c1ccccc1 (stereo not given),inactive,
Cc1occc1S,inactive,
Cc1c(Cn2ccnc2)c2ccccc2n1CCC(=O)O,inactive,
C=CC[N+]1([C@H]2C[C@H]3[C@@H]4CC[C@H]5C[C@H](OC(C)=O)[C@@H](N6CCCCC6)C[C@]5(C)[C@H]4CC[C@]3(C)[C@H]2OC(=O)CC)CCCCC1,inactive,
Cc1ccccc1N=Nc1ccc(N=Nc2c(O)ccc3ccccc23)c(C)c1,inactive,
ClC(Cl)(Cl)c1ccc(C(Cl)(Cl)Cl)cc1,inactive,

Structure (SMILES),outcome,activity change
c1ccc(-c2nc[nH]c2-c2ccccc2)cc1,inactive,
O=C(Cl)c1ccc([N+](=O)[O-])cc1,inactive,
CN(C)CCCNCCCN,inactive,
COC(Cc1ccccc1)OC,inactive,
C=C(C)C(=O)OCCOc1ccccc1,inactive,
NCCCN(CCO)CCO,inactive,
CN(C)CC[C@@H](c1ccc(Br)cc1)c1ccccn1,inactive,
C=CC(=O)OCCOC(=O)CCC(=O)O,inactive,
CC1=CC(=O)/C(=C(/C)O)C(=O)O1,inactive,
NCCCOCCOCCOCCCN,inactive,
CCCCOCCOCCOCCOCCO,inactive,
CCCCCCCCCCCCCCC1CO1 (stereo not given),inactive,
CC(=O)Nc1ccc(/C=N/NC(N)=S)cc1,inactive,
NC(N)=N/N=C/c1c(Cl)cccc1Cl,inactive,
C=C(C)C(=O)OC(C)C,inactive,
CC(C)(C)c1cc(CCC(=O)OCC(COC(=O)CCc2cc(C(C)(C)C)c(O)c(C(C)(C)C)c2)(COC(=O)CCc2cc(C(C)(C)C)c(O)c(C(C)(C)C)c2)COC(=O)CCc2cc(C(C)(C)C)c(O)c(C(C)(C)C)c2)cc(C(C)(C)C)c1O,inactive,
O=C(NS(=O)(=O)/C=C/c1cccs1)c1ccc(F)cc1Br,inactive,
CC(=O)[C@@]1(O)CC[C@H]2[C@@H]3C[C@H](C)C4=CC(=O)CC[C@]4(C)[C@H]3CC[C@@]21C,inactive,
Oc1ccc(C(O)CNCCCCCCNCC(O)c2ccc(O)c(O)c2)cc1O (stereo not given),inactive,
CCCC(=O)OCC,inactive,
